According to PubChem BioAssay AID1159580 (chemical genetic matrix, 2015):
About 2,000 (36%) of roughly 5,500 compounds were called active. About 18% were inconclusive and are not listed. Cut-off read from the data, not from the text of the source: active = normalized growth mostly below about 0.91 (no sharp cut-off); inconclusive = no clear call, values can overlap the other calls; inactive = mostly above about 0.92. The list shows a part of the results.

Test: chemical genetic growth profiling, strain panel (AID 1159580);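 note: tested at 20 µM; growth read once vehicle control cultures reached saturation at 30 °C; 1 = growth at the plate median or of vehicle wells; lower values mean less growth of the strain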
Conditions: growth OD

Measured: normalized growth

N[C@@H](Cc1ccc(N(CCCl)CCCl)cc1)C(=O)O
inactive: S. cerevisiae deletion strains, locus YJR075W, strain HOC1, active compounds read low 0.986 | S. cerevisiae deletion strains, locus YKL009W, strain mrt4, active compounds read low 0.961 | S. cerevisiae deletion strains, locus YKL068W, active compounds read low 0.971 | S. cerevisiae deletion strains, locus YKL085W, strain MDH1 (second series), active compounds read low 0.991 | S. cerevisiae deletion strains, locus YKL085W, strain MDH1, active compounds read low 0.991 | S. cerevisiae deletion strains, locus YKL160W, strain elf1, active compounds read low 0.968 | S. cerevisiae deletion strains, locus YKL190W, strain CNB1, active compounds read low 0.98 | S. cerevisiae deletion strains, locus YKR001C, strain vps1, active compounds read low 0.961 | S. cerevisiae deletion strains, locus YKR026C, strain gcn3, active compounds read low 0.979 | S. cerevisiae deletion strains, locus YKR091W, strain srl3, active compounds read low 0.975 | S. cerevisiae deletion strains, locus YLL001W, strain dnm1, active compounds read low 0.929 | S. cerevisiae deletion strains, locus YLL026W, active compounds read low 0.989 | S. cerevisiae deletion strains, locus YLL041C, strain sdh2, active compounds read low 0.982 | S. cerevisiae deletion strains, locus YLR027C, strain aat2, active compounds read low 0.995 | S. cerevisiae deletion strains, locus YLR039C, strain RIC1, active compounds read low 0.96 | S. cerevisiae deletion strains, locus YLR058C, strain SHM2, active compounds read low 0.968 | S. cerevisiae deletion strains, locus YLR102C, strain apc9, active compounds read low 0.981 | S. cerevisiae deletion strains, locus YLR113W, strain HOG1, active compounds read low 1.03 | S. cerevisiae deletion strains, locus YLR221C, strain rsa3, active compounds read low 0.958 | S. cerevisiae deletion strains, locus YLR258W, strain gsy2, active compounds read low 0.983 | S. cerevisiae deletion strains, locus YLR262C, strain YPT6 (second series), active compounds read low 0.979 | S. cerevisiae deletion strains, locus YLR262C, strain YPT6, active compounds read low 0.898 | S. cerevisiae deletion strains, locus YLR268W, strain sec22, active compounds read low 0.967 | S. cerevisiae deletion strains, locus YLR320W, strain mms22, active compounds read low 0.97 | S. cerevisiae deletion strains, locus YLR330W, strain CHS5, active compounds read low 0.986 | S. cerevisiae deletion strains, locus YLR342W, strain FKS1 (second series), active compounds read low 0.983 | S. cerevisiae deletion strains, locus YLR342W, strain FKS1, active compounds read low 0.978 | S. cerevisiae deletion strains, locus YLR357W, strain rsc2, active compounds read low 0.954 | S. cerevisiae deletion strains, locus YLR370C, strain arc18, active compounds read low 0.978 | S. cerevisiae deletion strains, locus YLR371W, strain rom2, active compounds read low 0.978 | S. cerevisiae deletion strains, locus YLR384C, strain iki3, active compounds read low 0.985 | S. cerevisiae deletion strains, locus YLR418C, strain cdc73, active compounds read low 0.976 | S. cerevisiae deletion strains, locus YML016C, strain PPZ1, active compounds read low 0.982 | S. cerevisiae deletion strains, locus YML032C, strain rad52, active compounds read low 0.979 | S. cerevisiae deletion strains, locus YML120C, strain ndi1, active compounds read low 0.952 | S. cerevisiae deletion strains, locus YML124C, strain tub3, active compounds read low 0.987 | S. cerevisiae deletion strains, locus YMR058W, strain fet3, active compounds read low 0.983 | S. cerevisiae deletion strains, locus YMR078C, strain ctf18, active compounds read low 0.961 | S. cerevisiae deletion strains, locus YMR125W, strain sto1, active compounds read low 0.97 | S. cerevisiae deletion strains, locus YMR129W, active compounds read low 0.981 | S. cerevisiae deletion strains, locus YMR205C, strain PFK2, active compounds read low 0.974 | S. cerevisiae deletion strains, locus YMR223W, strain ubp8, active compounds read low 0.987 | S. cerevisiae deletion strains, locus YMR231W, strain pep5, active compounds read low 0.987 | S. cerevisiae deletion strains, locus YMR263W, strain SAP30, active compounds read low 0.982 | S. cerevisiae deletion strains, locus YMR307W, strain GAS1, active compounds read low 0.915 | S. cerevisiae deletion strains, locus YNL067W, strain RPL9B, active compounds read low 0.984 | S. cerevisiae deletion strains, locus YNL071W, strain lat1, active compounds read low 0.932 | S. cerevisiae deletion strains, locus YNL128W, strain TEP1, active compounds read low 0.982 | S. cerevisiae deletion strains, locus YNL153C, strain GIM3, active compounds read low 0.976 | S. cerevisiae deletion strains, locus YNL183C, strain NPR1, active compounds read low 0.966 | S. cerevisiae deletion strains, locus YNL209W, strain ssb2, active compounds read low 0.983 | S. cerevisiae deletion strains, locus YNL233W, strain BNI4, active compounds read low 0.994 | S. cerevisiae deletion strains, locus YNL248C, strain rpa49, active compounds read low 0.978 | S. cerevisiae deletion strains, locus YNL250W, strain rad50, active compounds read low 0.969 | S. cerevisiae deletion strains, locus YNL271C, strain bni1, active compounds read low 0.979 | S. cerevisiae deletion strains, locus YNL298W, strain CLA4, active compounds read low 0.979 | S. cerevisiae deletion strains, locus YNL307C, strain MCK1, active compounds read low 0.985 | S. cerevisiae deletion strains, locus YNL322C, strain KRE1 (second series), active compounds read low 0.989 | S. cerevisiae deletion strains, locus YNL322C, strain KRE1, active compounds read low 0.982 | S. cerevisiae deletion strains, locus YNR049C, strain mso1, active compounds read low 0.977 | S. cerevisiae deletion strains, locus YNR052C, strain pop2, active compounds read low 0.974 | S. cerevisiae deletion strains, locus YOL006C, strain TOP1, active compounds read low 0.954 | S. cerevisiae deletion strains, locus YOL012C, strain htz1 0.837 | S. cerevisiae deletion strains, locus YOL147C, strain pex11, active compounds read low 0.986 | S. cerevisiae deletion strains, locus YOR001W, strain rrp6, active compounds read low 0.988 | S. cerevisiae deletion strains, locus YOR061W, strain CKA2, active compounds read low 0.962 | S. cerevisiae deletion strains, locus YOR069W, strain VPS5, active compounds read low 0.998 | S. cerevisiae deletion strains, locus YOR070C, strain gyp1, active compounds read low 0.979 | S. cerevisiae deletion strains, locus YOR080W, strain dia2, active compounds read low 0.995 | S. cerevisiae deletion strains, locus YOR083W, strain WHI5, active compounds read low 0.963 | S. cerevisiae deletion strains, locus YOR106W, strain vam3, active compounds read low 0.996 | S. cerevisiae deletion strains, locus YOR136W, strain idh2, active compounds read low 0.989 | S. cerevisiae deletion strains, locus YOR144C, strain elg1, active compounds read low 0.99 | S. cerevisiae deletion strains, locus YOR184W, strain ser1, active compounds read low 0.96 | S. cerevisiae deletion strains, locus YOR231W, strain MKK1, active compounds read low 1.01 | S. cerevisiae deletion strains, locus YOR265W, strain rbl2, active compounds read low 0.989 | S. cerevisiae deletion strains, locus YOR270C, strain vph1, active compounds read low 0.981 | S. cerevisiae deletion strains, locus YOR290C, strain snf2, active compounds read low 0.909 | S. cerevisiae deletion strains, locus YOR316C, strain cot1, active compounds read low 0.97 | S. cerevisiae deletion strains, locus YPL051W, strain arl3, active compounds read low 0.974 | S. cerevisiae deletion strains, locus YPL055C, strain LGE1, active compounds read low 0.963 | S. cerevisiae deletion strains, locus YPL078C, strain atp4, active compounds read low 0.974 | S. cerevisiae deletion strains, locus YPL106C, strain sse1, active compounds read low 0.976 | S. cerevisiae deletion strains, locus YPL240C, strain hsp82, active compounds read low 0.989 | S. cerevisiae deletion strains, locus YPL241C, strain CIN2, active compounds read low 1.04 | S. cerevisiae deletion strains, locus YPL256C, strain CLN2, active compounds read low 1.02 | S. cerevisiae deletion strains, locus YPR119W, strain clb2, active compounds read low 0.991 | S. cerevisiae deletion strains, locus YPR141C, strain kar3, active compounds read low 0.961 | S. cerevisiae deletion strains, locus YPR163C, strain tif3, active compounds read low 0.984 | S. cerevisiae deletion strains, locus YPR167C, strain met16, active compounds read low 0.972 | S. cerevisiae deletion strains, strain wtn01, active compounds read low 0.982 | S. cerevisiae strains, strain wild type, active compounds read low 0.983
